From PubChem
SENP8 block-1: blocks the human protease SENP8 | 330,000 compounds, 1.2% hits | inhibition, % at 10 µM | purified SENP8, Z-RLRGG-aminoluciferin cleavage, luminescence | Q96LD8; in the data active means inhibition above about 50%
Target sequence (Q96LD8 whole entry, looked up): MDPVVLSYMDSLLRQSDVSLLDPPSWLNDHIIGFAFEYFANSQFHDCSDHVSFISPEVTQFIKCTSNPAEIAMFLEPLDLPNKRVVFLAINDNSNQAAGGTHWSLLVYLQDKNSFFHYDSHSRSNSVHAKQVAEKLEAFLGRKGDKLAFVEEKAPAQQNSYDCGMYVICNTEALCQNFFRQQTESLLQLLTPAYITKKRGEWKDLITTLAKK
SENP8 block-2: SENP8 (human) protease inhibition. recombinant SENP8, Nedd8 substrate fluorescence. 360,000 compounds, 0.64% hits. inhibition, % at 20 µM. Q96LD8. AID 602440; in the data active means inhibition mostly above about 40%, no sharp cut-off; inactive means mostly below about 27%
HSP90 inh: inhibitors of HSP90 luciferase refolding in rabbit reticulocyte lysate | inhibition, % at 5.6 µM | luciferase refolding luminescence, 3 h | 290,000 compounds, 0.91% hits;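 active means inhibition above the screen-wide mean plus 3 SD, computed separately per campaign, cut at about 16% in these data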;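 further: 0% = DMSO wells and 100% = 60 µM geldanamycin wells; inhibitors lower the luminescence because luciferase stays unfolded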
SENP6 inh: SENP6 protease inhibition; Q9GZR1; 330,000 compounds, 1.8% hits; inhibition, % at 10 µM; Recombinant SENP6 catalytic domain, aminoluciferin luminescence;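 active means inhibition above about 50% at the single tested dose, limit read from the data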;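 further: plate controls were DMSO wells with enzyme for no effect and DMSO wells lacking enzyme for full effect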
Platelet DG rel: platelet dense granule release activity | human platelet-rich plasma, SFLLRN dense granule ATP release, luminescence | inhibition, %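 (compounds screened at 7.5 µM in platelet-rich plasma)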 | 300,000 compounds, 0.22% hits | AID 1663;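 active means mean replicate score, as percent of positive control, at or above 50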
SENP7 block: inhibitors of human SENP7 protease. 330,000 compounds, 1.5% hits. Q9BQF6. recombinant SENP7, Z-RLRGG-aminoluciferin luminescence, 40 min. inhibition, % at 5 µM. AID 434973;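 active means inhibition above about 50% at the single test dose, limit read from the data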;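 further: plate controls were DMSO with enzyme for no effect and no enzyme buffer wells for full effect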
SENP8 confirm: confirmation of human SENP8 protease inhibitors; Recombinant SENP8, Z-RLRGG-aminoluciferin luminescence, 60 min; 6,200 compounds, 40% hits; inhibition, % at 12.5 µM; shares compounds with SENP7 block;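 active means mean inhibition across replicates above about 50%, limit read from the data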
SENP6 conf: human SENP6 inhibition, confirmed | 6,200 compounds, 58% hits | recombinant SENP6, Z-RLRGG-aminoluciferin luminescence | AID 488915 | shares compounds with SENP7 block | inhibition, % at 12.5 µM
SENP7 confirm: human SENP7 inhibition, confirmed | recombinant SENP7, Z-RLRGG-aminoluciferin luminescence, 40 min | AID 488917 | 6,200 compounds, 69% hits | shares compounds with SENP7 block | inhibition, % at 12.5 µM
Casp3 select: inhibits human caspase-3 in SENP selectivity test; shares compounds with SENP7 block; purified caspase-3, Z-DEVD-aminoluciferin luminescence, 60 min; inhibition, % at 12.5 µM; 6,200 compounds, 60% hits; AID 488918;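 active means mean inhibition above about 50%, limit read from the data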;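 further: plate controls were enzyme with DMSO for no effect and wells without caspase-3 for full effect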
Target sequence (P42574 28-227 limits assumed): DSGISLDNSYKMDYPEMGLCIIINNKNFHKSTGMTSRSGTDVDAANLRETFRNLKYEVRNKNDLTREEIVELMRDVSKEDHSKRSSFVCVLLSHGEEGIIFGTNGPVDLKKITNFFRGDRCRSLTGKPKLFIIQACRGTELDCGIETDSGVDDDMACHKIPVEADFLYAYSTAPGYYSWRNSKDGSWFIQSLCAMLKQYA
SENP luc ctr: interferes with luciferase luminescence in SENP counter-screen; shares compounds with SENP7 block; Pre-incubated SENP8/Z-RLRGG-aminoluciferin, luciferase luminescence interference; inhibition, % at 12.5 µM; 6,200 compounds, 39% hits;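 active means mean inhibition above about 50% when retested at one dose, limit read from the data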;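 further: plate controls were DMSO wells with completed reaction for no effect and substrate without enzyme for full effect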
* marks the source's active call; other numbers are inactive results; . = no result given. Hits are enriched below; roughly 2.8% of the tested compounds scored in any of these assays.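 How the source made its calls, unless noted: active means mean inhibition above about 50% in the one-dose retest (limit read from the data); inactive means the rest.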

SMILES	SENP8 block-1	SENP8 block-2	HSP90 inh	SENP6 inh	Platelet DG rel	SENP7 block	SENP8 confirm	SENP6 conf	SENP7 confirm	Casp3 select	SENP luc ctr
O=C(Nc1cccnc1)C1CCC(CNS(=O)(=O)c2cccc3nsnc23)CC1 (stereo not given)	1	30	1	12	2	5	.	.	.	.	.
O=c1cc(-c2ccccc2)oc2ccc(O)cc12	37	-30	-5	66*	5	56*	54*	51*	82*	66*	71*
CC(=N\Nc1ccccc1)/C(=N/O)C(=O)Nc1ccccc1	-2	9	-3	5	1	2	.	.	.	.	.
COc1cc([N+](=O)[O-])cc(/C=N/NC(=O)C(C)Nc2cccc3ccccc23)c1O (stereo not given)	46	-66	6	68*	-1	12	-4	-1	-6	4	4
Nc1ccc(C(=O)O)cc1	2	5	.	-4	1	1	.	.	.	.	.
COc1cc(CCN(C(=O)c2cccc(S(C)(=O)=O)c2)C(CCc2ccccc2)c2nc3ccccc3[nH]2)cc(OC)c1 (stereo not given)	.	21	.	.	.	.	.	.	.	.	.
S=C(Nc1cccc(Cl)c1)NC1CCCCC1	-16	27	-1	-19	-3	-3	.	.	.	.	.
O=C(CN1CCc2cc3c(cc2C1)OCCCO3)Nc1cccc(Br)c1	-1	3	3	-2	-5	-4	.	.	.	.	.
O=C(Nc1ccccc1)c1ccc2ccccc2n1	65*	5	6	73*	1	73*	37	70*	89*	65*	24
Cc1nnsc1C(=O)N/N=C/c1ccc(OC(F)(F)F)cc1	4	-9	1	-21	-10	55*	16	17	28	24	11
COc1cc(C2NC(=S)NC3=C2CCc2ccccc23)cc(OC)c1OC (stereo not given)	0	-56	0	-19	1	1	.	.	.	.	.
Cn1nc(C(=O)Nc2ccc(Cl)cc2)cc1C(=O)Nc1ccc(Cl)cc1	5	-44	0	5	6	0	.	.	.	.	.
O=C1/C(=C\c2cccnc2)CCc2ccccc21	26	18	-1	74*	28	12	75*	63*	24	2	84*
CCS(=O)(=O)N1CCN(c2ccc(Cl)cc2[N+](=O)[O-])CC1	-5	21	4	-14	20	1	.	.	.	.	.
COc1ccc2oc(-c3ccco3)cc(=O)c2c1	61*	-462	-3	81*	10	80*	10	26	49	55*	9
Cc1onc(-c2ccccc2)c1C(=O)N/N=C/c1ccc([N+](=O)[O-])s1	3	30	0	18	-14	1	.	.	.	.	.
COc1ccccc1NS(=O)(=O)c1cc(NC(=O)c2ccc(NC(C)=O)cc2)ccc1N1CCOCC1	.	8	.	.	.	.	.	.	.	.	.
O=C(CCNC(=O)c1ccccc1Cl)Nc1ccc(S(=O)(=O)N2CCOCC2)cc1	.	14	.	.	.	.	.	.	.	.	.
CC(=O)Nc1ccc(-c2csc(Nc3ccccn3)n2)cc1	75*	-6	4	87*	26	73*	74*	79*	96*	60*	86*
Cc1cccc(NC(=O)c2ccc(NCC3CCCO3)c([N+](=O)[O-])c2)c1 (stereo not given)	-7	25	-1	-6	4	-17	.	.	.	.	.
CCOC(=O)c1sc(/N=C/c2ccc(O)cc2O)cc1C	94*	-33	3	96*	-6	9	78*	98*	101*	83*	44
O=C(COc1ccccc1)N/N=C/c1ccc([N+](=O)[O-])o1	0	5	3	-5	20	4	.	.	.	.	.
CCSc1nnc(NC(=O)C2(C)Cc3ccccc3C(=O)O2)s1 (stereo not given)	-4	10	6	-3	5	2	.	.	.	.	.
N#Cc1c(/N=C/c2cccnc2)sc2c1CCCC2	35	32	-1	55*	-7	-10	57*	56*	67*	28	56*
CCOc1cc2c(C#N)c(N3CCCCC3)nc(N)c2c(N)n1	65*	-327	-1	69*	5	29	14	42	26	1	2
SMILES	SENP8 block-1	SENP8 block-2	HSP90 inh	SENP6 inh	Platelet DG rel	SENP7 block	SENP8 confirm	SENP6 conf	SENP7 confirm	Casp3 select	SENP luc ctr
CC(=O)c1cccc(NC(=O)NC2CC(=O)N(c3ccc4c(c3)OCCO4)C2)c1 (stereo not given)	2	12	.	-8	6	-4	.	.	.	.	.
O=C(Nc1ccc2c(c1)CCC2)c1ccc(F)cc1	1	14	16	87*	-23	87*	85*	84*	96*	82*	80*
CC(/C=N/NC(=O)c1ccccc1F)=C\c1ccccc1	28	2	0	58*	13	43	48	41	70*	52*	54*
Nc1nc(-c2cc(-c3ccccc3)no2)cs1	95*	-7	1	96*	14	96*	97*	97*	102*	95*	83*
O=C(Nc1sc2c(c1C(=O)O)CCC2)c1ccc(F)cc1	81*	-84	-1	87*	0	45	89*	90*	95*	91*	58*
COC(=O)c1oc2ccc(Cl)cc2c1N	24	-307	-1	53*	5	46	35	32	69*	58*	32
CN(CC(=O)Nc1cccc(F)c1)C(=O)c1ccc2c(c1)OCCO2	16	11	.	19	11	3	.	.	.	.	.
Clc1ccc(-c2nc(-c3cnccn3)no2)cc1	90*	16	-5	96*	10	98*	90*	93*	101*	97*	56*
O=[N+]([O-])c1ccccc1N/N=C/c1ccccc1	61*	20	-2	63*	-10	95*	22	21	11	26	-3
Cc1cc(C)cc(NC(=O)Nc2ccc(N3CCCCC3)cc2)c1	80*	24	-3	81*	-21	82*	16	20	42	33	20
Cc1cc(C(=O)Nc2nc3ccc(S(C)(=O)=O)cc3s2)c(C)o1	41	-31	-1	96*	32	93*	34	89*	101*	94*	14
O=C(NC(=O)c1c(F)cccc1F)Nc1cccc(Oc2ncc(Cl)cn2)c1	.	8	.	.	.	.	.	.	.	.	.
